Bioassay records: PubChem BioAssay, Broad Institute
Rows were chosen to be rich in hits. Some 3.9% of all compounds tested hit in one or more screens of this group.
NSD2 HMT inh: inhibitors of human histone methyltransferase NSD2 | O96028 | NSD2 peptide methylation, AlphaScreen, 120 min | inhibition, % at 12.5 µM | hit rate 0.54% among 310,000 | AID 743445; in the data active = inhibition above about 50%
Glyco luc inh: N-linked glycosylation inhibition | D54 ERlucT glycosylation luciferase reporter, 24 h; percent of 100 nM tunicamycin response | reporter increase, % at 12.5 µM | hit rate 0.23% among 360,000;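 active = mean luciferase reporter signal, scaled so untreated is 0 and the glycosylation-blocking control 100, at or above a set limit in every replicate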;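 note: luciferase carries N-glycosylation sites so blocking glycosylation raises the light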
Mot1-301 SUMO: blocks SUMOylation pathway, rescuing yeast Mot1-301 growth | hit rate 1% among 320,000 | S. cerevisiae Mot1-301 growth rescue, ATP luminescence, 38.5C; percent above DMSO median, 100 means doubled | growth rescue, % at 18.8 µM | AID 2716;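 active = every valid replicate shows activation above 250% relative to neutral control wells; inactive = the rest, any valid replicate at or below 250%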
Casp6 inh: inhibitors of human caspase-6; hit rate 0.53% among 350,000; purified caspase-6, Z-VEID-R110 cleavage fluorescence; AID 686996; inhibition, % at 12.5 µM; P55212;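 active = mean inhibition across replicates at least about 35%, with every replicate also reaching that limit, limit read from the data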
Target sequence (P55212 24-179 limits assumed): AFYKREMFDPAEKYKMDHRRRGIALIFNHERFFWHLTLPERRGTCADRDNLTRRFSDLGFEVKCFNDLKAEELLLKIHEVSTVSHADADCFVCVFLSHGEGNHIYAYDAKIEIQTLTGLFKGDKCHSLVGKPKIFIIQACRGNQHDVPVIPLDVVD
Target sequence (P55212 194-293 limits assumed): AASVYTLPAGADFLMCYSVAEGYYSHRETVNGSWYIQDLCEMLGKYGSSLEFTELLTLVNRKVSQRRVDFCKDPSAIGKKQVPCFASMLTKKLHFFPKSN
CDK5 p35 inh: inhibitors of human CDK5/p35 kinase | Recombinant CDK5/p35, ADP-Glo luminescence, 60 min | Q00535+Q15078 | inhibition, % at 10 µM | hit rate 0.01% among 330,000;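 active = highest replicate inhibition of at least 50% and at least 75% of replicates reaching 50%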
ALR inh: blocks human ALR sulfhydryl oxidase activity; purified ALR, DTT oxidation, H2O2 HRP-luminol luminescence; hit rate 3.8% among 290,000; inhibition, % (concentration not given with the values); P55789;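 active = mean replicate inhibition above about 79%, with every replicate also reaching it, limit read from the data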
Hits are given with their value; . = inactive; / = not tested or not shown.

SMILES	NSD2 HMT inh	Glyco luc inh	Mot1-301 SUMO	Casp6 inh	CDK5 p35 inh	ALR inh
CCOC1=C/C(=C/c2c(N)n3oc(C)cc3nc2=O)C=CC1=O	/	/	.	/	/	90.7
COc1ccc(-c2nc(CS(=O)CC(=O)NC3CCCC(C)C3C)c(C)o2)cc1OC (stereo unspecified)	.	.	.	.	.	98.9
O=C1OCCC1Sc1nnc(-c2ccc3c(c2)OCO3)n1-c1ccccc1 (stereo unspecified)	.	.	339.6	.	.	.
Nc1ccc(OC(=O)Nc2ccc(O)cc2)cc1	.	.	.	60.8	.	99.2
CN(C)c1ccc(/C=N/O)cc1	.	.	.	.	.	99
O=C(Nc1ccc2c(c1)[C@@H]1C[C@@H](CC(=O)N3CCc4ccccc4C3)O[C@@H](CO)[C@@H]1O2)C1CCOCC1	/	/	/	.	/	/
CC(C)OCCCn1c(-c2ccco2)nc2nc3ccccc3nc21	.	.	.	/	.	98
CCN1[C@@H]2c3ccc(-c4ccc(F)cc4)c(=O)n3C[C@@H]2[C@@H](CO)[C@@H]1C(=O)OC	/	/	/	.	/	/
CN(C)c1ccc(NC(=O)Nc2ccc3snnc3c2)cc1	.	.	.	/	.	95
C[C@H]1CN([C@@H](C)CO)C(=O)c2cccc(NS(=O)(=O)c3cn(C)cn3)c2O[C@H]1CN(C)C(=O)Nc1ccc(F)cc1	/	/	/	.	/	/
CCCN(C)C[C@@H]1OCCCC[C@H](C)Oc2ccc(NC(=O)C3CCCCC3)cc2C(=O)N([C@@H](C)CO)C[C@@H]1C	/	/	/	.	/	/
O=c1cc(CO)oc(C(Nc2ccccn2)c2cccc(F)c2)c1O (stereo unspecified)	/	.	.	.	.	98
COc1cc(/C=C(\C#N)C(=O)NCCc2ccccc2)cc(OC)c1O	.	.	.	.	.	.
COc1ccc(S(=O)(=O)Nc2ccc3c(c2)C(=O)N([C@H](C)CO)C[C@@H](C)[C@H](CN(C)C(=O)Nc2ccc(F)cc2)O3)cc1	/	/	/	.	/	/
CCOc1c(Br)cc(CNc2ccc(N3CCN(C(C)=O)CC3)cc2)cc1OC	.	.	.	.	.	98
CCOC(=O)c1c(NC(=O)/C=C\C(=O)O)sc(C)c1-c1ccccc1	.	.	.	.	.	.
CCCN1[C@@H]2c3ccc(/C=C/c4ccccc4)c(=O)n3C[C@@H]2[C@@H](CO)[C@@H]1C(=O)NCC	/	/	/	.	/	/
Nc1ccc(Oc2cccc(Oc3ccc(N)cc3)c2)cc1	/	.	.	.	.	100
S=c1[nH]ncn1/N=C/c1ccc(Br)cc1	.	.	.	/	.	98
Cc1ccc(S(=O)(=O)Nc2ccc3c(c2)C(=O)N([C@H](C)CO)C[C@H](C)[C@H](CN(C)S(=O)(=O)c2cn(C)cn2)OCCCC[C@H](C)O3)cc1	/	/	/	.	/	/
CN(C)CCCNC(=O)[C@@H]1[C@@H](CO)[C@@H]2Cn3c(ccc(-c4cccc(F)c4)c3=O)[C@@H]2N1C	/	/	/	.	/	/
C=CCn1c(-c2ccccc2)c[nH]c1=S	.	.	.	/	.	.
S=c1[nH]ncn1/N=C/c1ccc(N2CCOCC2)cc1	.	.	.	/	.	99
c1ccc(-c2cn3c(n2)-c2ccccc2C3)cc1	.	.	.	.	.	94.8
O=C(c1ccc(COc2ccc3ccccc3c2)o1)N1N=C(C(F)F)CC1(O)C(F)F (stereo unspecified)	.	.	.	.	.	.
SMILES	NSD2 HMT inh	Glyco luc inh	Mot1-301 SUMO	Casp6 inh	CDK5 p35 inh	ALR inh
Cc1ccc(SCC(=O)NCc2ccccc2)cc1	.	.	.	.	.	.
CCn1c(SCC(=O)Nc2ccc3[nH]c(=O)[nH]c3c2)nc2ccccc21	.	.	.	.	.	98.9
COC(=O)Cc1[nH]nc2c1C(c1ccc(O)c(OC)c1)C(C#N)=C(N)O2 (stereo unspecified)	/	.	.	.	.	98.7
CC=Cc1ccc2n(c1=O)C[C@@H]1[C@@H](CO)[C@H](C(=O)NCc3ccccc3F)N(CC)[C@H]21 (mixture of isomers)	/	/	/	.	/	/
Cn1ccnc1SCC(=O)Nc1ccc2c(c1)COC2=O	.	.	.	/	.	99.2
O=C1CN(C(=O)COC(=O)c2ccco2)c2ccccc2N1	.	.	.	.	.	/
O=C(CCN1CCCCO1)N1CCCC(Nc2ccc(F)c(F)c2)C1 (stereo unspecified)	.	.	.	.	.	.
Cc1ccc(S(=O)(=O)N2[C@@H](c3ccc(Br)cc3)C(C(=O)O)=CC[C@H]2c2ccc(Cl)cc2)cc1	/	.	/	.	.	/
COc1cc(/C=N/NC(=O)c2cc(-c3c(C)nn(-c4ccccc4)c3C)n[nH]2)ccc1O	.	54	.	.	.	84
CN(C)c1ccc(NC(=O)c2cc3c(=O)n4ccccc4nc3n2C)cc1	.	.	.	/	.	82.1
